Test results as given in PubChem BioAssay AID651601 (Sanford-Burnham Center for Chemical Genomics, 2012).
Activity calls are given as the source filed them.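 How the source made its calls: active means CXCR6 mean IC50 below 15 µM, and neither CCR6 nor CXCR5 mean IC50 under five times that; inactive means the rest.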

These molecules were tested against C-C chemokine receptor type 6 (Homo sapiens) (UniProt P51684) (assay: antagonist selectivity across CCR6, CXCR5 and CXCR6 – cell-based, CHO-K1 PathHunter beta-arrestin, luminescence, selectivity assay for CXCR6 antagonist project, profiling panel (AID 651601)). Details: antagonist mode, mean of runs.
C-C chemokine receptor type 6 (Homo sapiens), sequence (P51684 whole entry, looked up): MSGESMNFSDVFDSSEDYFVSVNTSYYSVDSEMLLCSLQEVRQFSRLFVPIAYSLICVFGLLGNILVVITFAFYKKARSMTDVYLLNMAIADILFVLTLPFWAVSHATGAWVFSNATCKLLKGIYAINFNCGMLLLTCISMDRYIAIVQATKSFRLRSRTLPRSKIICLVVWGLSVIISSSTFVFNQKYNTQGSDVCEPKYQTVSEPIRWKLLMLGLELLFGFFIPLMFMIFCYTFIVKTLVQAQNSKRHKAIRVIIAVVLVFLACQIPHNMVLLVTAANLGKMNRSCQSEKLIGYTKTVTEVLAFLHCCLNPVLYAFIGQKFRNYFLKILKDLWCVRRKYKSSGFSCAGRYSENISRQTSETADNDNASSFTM

outcome, inactive:
COc1cccc(C(=O)NC2CC3CCCC(C2)N3CC(=O)Nc2ccccc2C(F)(F)F)c1 (stereo unspecified)
O=C(CN1C2CCCC1CC(NC(=O)c1ccccc1)C2)Nc1ccccc1 (stereo unspecified)
CN(C)c1ccc(NC(=O)CN2C3CCCC2CC(NC(=O)c2ccccc2)C3)cc1 (stereo unspecified)
O=C(CN1C2CCCC1CC(NC(=O)c1ccccc1)C2)Nc1ccccc1C(F)(F)F (stereo unspecified)
COc1cccc(C(=O)NC2CC3CCCC(C2)N3CC(=O)Nc2ccc(N(C)C)cc2)c1 (stereo unspecified)
COc1cc(C(=O)NC2CC3CCCC(C2)N3CC(=O)Nc2ccccc2)cc(OC)c1OC (stereo unspecified)
